Screens (PubChem)
This is a sample that favours compounds with a hit; in the whole collection about 3.5% have one here.
TMEM16A inh: TMEM16A chloride channel inhibitors, primary screen, cell-based, HTS; normalized B-score (activity score, 25-100; higher = stronger inhibition) at 10 µM; HEK293 TMEM16A/YFP iodide influx fluorescence, ionomycin; 310,000 compounds, 1.2% hits; AID 588511, 2011;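 active means ratio plate-corrected score three or more library SD toward inhibition, starting fluorescence score within five deviations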;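 further: score derived from kinetic fluorescence span divided by baseline fluorescence per well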
KCNK3 block: human KCNK3 channel inhibitors, primary screen, CHO cells, FluxOR thallium flux, B-score; 340,000 compounds, 0.84% hits; AID 602410, 2012; FluxOR fluorescence; active compounds read low; Potassium channel subfamily K member 3 (Homo sapiens), O14649; B-score at 10 µM;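 active means B-score under library mean minus 4 SD, starting fluorescence ratio at most library mean plus 5 SD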;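 further: more negative B-score means stronger inhibition of thallium flux through KCNK3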
Kir21 block: inhibitors of mouse Kir2.1 inward-rectifier potassium channel. HEK293-Kir2.1, FluxOR thallium flux fluorescence; active compounds read low. B-score at 10 µM. AID 1672, 2009. 310,000 compounds, 0.85% hits. Inward rectifier potassium channel 2 (Mus musculus), P35561;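 active means fluorescence ratio B-score at or below minus 3 SD of library scores, with starting-brightness B-score within 2 SD, cut at about -4.2 in these data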;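 further: channel flux triggered by added potassium and thallium sulfate stimulus; B-score of peak minus minimum fluorescence over baseline after thallium stimulus; more negative B-score means stronger Kir2.1 block with less thallium influx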
Target sequence (P35561 whole entry, looked up): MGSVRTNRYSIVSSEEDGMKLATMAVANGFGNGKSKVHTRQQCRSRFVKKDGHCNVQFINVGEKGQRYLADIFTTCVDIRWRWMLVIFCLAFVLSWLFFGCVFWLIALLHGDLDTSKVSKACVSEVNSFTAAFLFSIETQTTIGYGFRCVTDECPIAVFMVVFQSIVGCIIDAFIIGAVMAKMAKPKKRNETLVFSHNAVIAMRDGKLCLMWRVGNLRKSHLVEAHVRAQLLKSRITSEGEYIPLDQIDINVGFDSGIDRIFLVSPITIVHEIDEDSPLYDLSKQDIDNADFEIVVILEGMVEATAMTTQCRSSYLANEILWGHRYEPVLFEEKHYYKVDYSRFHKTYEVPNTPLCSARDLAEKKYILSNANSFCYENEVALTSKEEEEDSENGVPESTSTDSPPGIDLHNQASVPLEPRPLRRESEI
KCNK9 inh: KCNK9 potassium channel inhibitors, primary screen, HEK293 cells, thallium flux. FluxOR thallium flux fluorescence; active compounds read low. 310,000 compounds, 1.2% hits. Potassium channel subfamily K member 9 (Homo sapiens), Q9NPC2. AID 488922, 2010. B-score at 10 µM;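 active means ratio B-score over 3 SD below the library mean, with starting fluorescence within 5 SD of its mean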;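 further: negative B-score means less thallium flux so channel inhibition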
ANO1 activ: TMEM16A chloride channel activators or potentiators, primary screen, cell-based, HTS; HEK293 TMEM16A/YFP-H148Q/I152L, iodide quench fluorescence; active compounds read low; 340,000 compounds, 0.3% hits; B-score at 10 µM; Anoctamin-1 (Mus musculus), Q8BHY3;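 active means fluorescence-ratio B-score plate-corrected deviation score at least 3 library SD below zero, with starting fluorescence score within 5 deviations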;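 further: channel opened by trigger with iodide after compound preincubation; score built on the fluorescence ratio of max minus min over baseline; more negative score means more quench and so TMEM16A activation or potentiation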
A number is an active result; 0 = inactive; - = not tested or not shown.

SMILES	TMEM16A inh	KCNK3 block	Kir21 block	KCNK9 inh	ANO1 activ
COc1ccccc1CN(C)C(=O)c1sccc1-c1ccccc1	0	0	-5.4	0	0
CN(c1ccc(OCC(=O)NCCc2ccccc2)cc1)S(=O)(=O)c1ccc(Cl)cc1	0	0	0	0	0
CC(C)=CCC12Oc3cc(O)ccc3C1(O)Oc1cc(O)c([C@H]3C=C(C)CC(c4ccc(O)cc4O)[C@H]3C(=O)c3ccc(O)cc3O)c(O)c1C2=O (some centres not stated)	0	-	0	0	-
CCOC(=O)N1CCN(Cc2cc(=O)oc3cc4c(cc23)CCC4)CC1	0	0	0	0	-14
CCc1nnc(NC(=O)C2CCCN2C(=O)Nc2ccc(Cl)cc2)s1 (configuration not stated)	0	0	0	0	0
CCn1c(CCNC(=O)c2ccc(OC)cc2)nnc1SCc1ccc(Cl)c(Cl)c1	0	0	-6.45	0	0
c1ccc2c(c1)OC(CCCN1CCCCC1)c1ccccc1S2 (configuration not stated)	0	0	-5.8	0	0
Cc1cccc(C)c1OC(=O)CN(c1ccc(Cl)cc1)S(C)(=O)=O	0	0	0	0	0
O=C1CCN(Cc2cccnc2)CCN1[C@H](CO)c1ccccc1	0	0	0	0	0
Cc1ccc(C(C)C)c(OCCCNCc2cccnc2)c1	0	0	-5.68	0	0
Cc1ccc(C(=O)c2coc3ccc(O)c(CN4CCN(C)CC4)c23)cc1	0	0	-4.6	0	0
CCCOc1ccc(NC(=O)c2cc3cc(C)ccc3[nH]2)cc1	0	0	0	0	0
Cc1cc(Cl)c(OCCCNC2CCCC2)c(Br)c1	0	0	0	0	0
COc1cc(C(=O)COC(=O)c2cc([N+](=O)[O-])ccc2N2CCOCC2)ccc1OC(F)F	0	0	0	0	0
Cc1nn(-c2ccccc2)c(C)c1NC(=O)COc1ccc(Br)cc1Cl	25	0	0	0	0
CCOP(=O)(Nc1ccc2oc(=O)c3ccccc3c2c1)OCC	0	0	0	0	0
COc1ccc(CNC(=O)c2csc(Cc3ccc(OC)cc3)n2)cc1	0	0	-11	0	0
Cc1ccc(CNC(=O)CCS(=O)(=O)c2ccc3c(c2)NC(=O)C(C)S3)cc1 (configuration not stated)	0	0	0	0	0
Cc1nn(-c2ccccc2)c(Cl)c1/C=N/NC(N)=O	0	0	0	0	0
Cc1ccc(C(=O)N/C(=C\c2ccccc2)C(=O)NCCCn2ccnc2)cc1	0	0	0	0	0
CSc1ccc(CN2CCC(Oc3ccc(C(=O)N4CCCC4)cc3)CC2)cc1	0	0	-4.4	0	0
Cn1c(-c2cccc(Br)c2)cnc1NCc1ccccc1O	0	0	-6.21	0	0
COc1cc(/C=C/C(=O)c2cccc([N+](=O)[O-])c2)cc(OC)c1OC	0	0	-4.7	0	0
Cc1ccc(CN(C)CC(=O)NC(C)c2ccccc2)cc1 (configuration not stated)	0	0	-4.3	0	0
NC(=O)CC(NC(=O)c1ccccc1)c1ccc(NC2CCCCCCC2)c([N+](=O)[O-])c1 (configuration not stated)	0	0	0	0	0
SMILES	TMEM16A inh	KCNK3 block	Kir21 block	KCNK9 inh	ANO1 activ
C=CCS/C(=N\n1cnc2ccccc2c1=O)N(CC)CC	0	0	0	-7.6	0
Cc1ccc(NC(=O)CSc2nc3c(c(=O)[nH]2)CN(Cc2ccc(F)cc2)CC3)cc1C	0	0	0	0	-12
Cc1ccccc1N(CC(=O)NC1CCCC1)C(=O)c1csnn1	0	0	0	0	0
O=C(NCCCN1CCOCC1)c1cc(S(=O)(=O)N2CCOCC2)ccc1Cl	-	0	-	-	0
N#CC1=C(N)NC(SCc2ccccc2)=C(C#N)C12CCCC2	0	0	0	0	-5.1
C1CCN(CCCNC2C3CC4CC(C3)CC2C4)C1 (configuration not stated)	0	0	-11	0	0
Cc1ccc(O)c(-c2cc(-c3ccccc3C)[nH]n2)c1	-	0	0	-7.37	0
Cc1ccc(S(=O)(=O)c2cccc(S(=O)(=O)N3CCOCC3)c2)cc1S(=O)(=O)N1CCOCC1	0	0	0	0	0
N#C/C(=C(/O)c1ccc2c(c1)OCO2)c1nc2cc(C(F)(F)F)ccc2s1	100	0	0	0	0
COc1ccc(/C=C/CN2CCCC(C(=O)c3ccc(OC)c(F)c3)C2)cc1 (configuration not stated)	0	0	0	0	0
Cc1ccc(CNC(=O)c2ccc(Cn3nc(C)c(Cl)c3C)o2)cc1	0	0	-9	-7	0
CC(C)(C)c1ccc(C(=O)C2CCCN(C(=O)c3ccccn3)C2)cc1 (configuration not stated)	-	0	0	0	0
CC(CC(=O)Nc1cccc(S(=O)(=O)N2CCCCC2)c1)c1ccccc1 (configuration not stated)	-	0	-	-	0
O=[N+]([O-])c1ccc(Cl)c(/C=N/N2CCN(c3ccccc3)CC2)c1	0	0	0	-7.8	0
CC(C)(C)C(=O)/C=c1\[nH]c(=O)/c(=C\c2ccc(F)cc2)s1	0	0	0	-8	0
CC1(C(=O)NCc2cccnc2)CCC(=O)N1Cc1cccs1 (configuration not stated)	0	0	0	0	0
CC(C)CCCCCCNC(=S)Nc1ccc(S(=O)(=O)N2CCOCC2)cc1	100	0	0	0	0
COc1ccc(-c2c(C(F)(F)F)nn(C)c2NC(=O)CSCC(=O)O)cc1	0	0	0	0	0
COC1=C/C(=C/c2c(N)n3nc(CC(=O)N4CCCC4)sc3nc2=O)C=CC1=O	0	0	0	0	-5.7
CCCN(Cc1ccco1)S(=O)(=O)c1ccc(OC)c(OC)c1	0	0	-4.9	0	0
C#CCOc1ccccc1CNC1CCN(Cc2ccccc2)CC1	0	0	-4.4	0	0
Cc1c(C)c2ccc(OCC(=O)N3CC[C@@]4(O)CCCC[C@H]4C3)cc2oc1=O	0	0	0	0	-5.6
CCCn1nc(C(=O)Nc2cccc(S(=O)(=O)N(C)c3ccccc3)c2)c2ccccc2c1=O	-	-9.2	-	-	0
COc1ccc2[nH]cc(CCNS(=O)(=O)c3ccccc3)c2c1	0	0	0	0	0
CCC(C(=O)NC(C)(C)C)N(Cc1ccco1)C(=O)CNS(=O)(=O)c1ccc(OC)cc1 (configuration not stated)	0	0	0	0	0
CCN1CCN(Cc2ccc(NC(=O)Nc3ccc(SC)cc3)cc2)CC1	0	0	-4.8	0	0
COc1ccc(C2(OC)Oc3cc(OC)ccc3C(=O)C2(O)OC)cc1 (configuration not stated)	-	0	-	-	0
